The full list was thinned out, with hits kept by preference.
Tgondii IFNg: inhibitors of Toxoplasma gondii growth with IFN-gamma. hit rate 3.8% among 69,000. activity change, negative = inhibition, % (no concentration beside the values). Toxoplasma gondii growth in IFN-gamma-treated host cells; stronger effect = lower value; in the data active means activity change below about -70%, passing the limit was not always enough;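 further: host cells are HeLa cells infected with Toxoplasma gondii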
Large screens that a line does not name were inactive; ! = repeats disagree.

CC(=O)N1C(=O)C2(N=C(N)NC(Nc3cccc(C(F)(F)F)c3)=N2)c2ccccc21 (centres undefined)	none
O=C(NC1CCN(c2cnccn2)CC1)c1ccccc1C1CCNC1 (centres undefined)	none
C[C@@H]1CN([C@H](C)CO)S(=O)(=O)c2ccc(C#CCC3CCCC3)cc2O[C@@H]1CN(C)C(=O)c1cnccn1	none
CC(C(=O)NCCn1ccnc1)N(c1ccccc1)S(C)(=O)=O (centres undefined)	none
C[C@@H]1CN([C@@H](C)CO)C(=O)c2cccc(NC(=O)c3nc4ccccc4s3)c2O[C@@H]1CN(C)C(=O)Nc1ccc2c(c1)OCO2	none
Cc1nc(C2CCNCC2)ncc1C(N)=O	none
C[C@@H]1CN([C@@H](C)CO)C(=O)c2cccc(NS(C)(=O)=O)c2O[C@@H]1CN(C)Cc1ccc(-c2ccccc2)cc1	none
Cn1c(CNC(=O)c2ccc(Cl)cc2Cl)cc2ccccc21	none
O=C(CNC(=O)c1ccc(Cl)cc1)NO	none
COc1ccc(-c2nnc(-c3nc(NCc4ccccc4)c4ccccc4n3)o2)cc1	none
COc1ccccc1NC(=O)COc1nc(C)nc2ccccc12	none
c1ccc2oc(-c3[nH]ncc3CN3CCN(c4nc5ccccc5o4)CC3)cc2c1	none
CCOc1ccc(OCC)c(S(=O)(=O)Oc2cccc3ccc(C)nc23)c1	Tgondii IFNg -93
Cc1ccc2cc(C)c3nn(CCNC(=O)C4CSC(c5ccncc5)=N4)c(=O)n3c2c1 (centres undefined)	Tgondii IFNg -110
COc1ccc(Cn2c(C(C)OC)n[nH]c2=O)cc1 (centres undefined)	none
Cc1cc(C(F)(F)F)n2nc(C3CCCN(C(=O)c4cc5c(s4)CCCC5)C3)cc2n1 (centres undefined)	Tgondii IFNg -103.6
COc1ccc(C(=O)N(Cc2ccc(N(C)C)cc2)C2(C(=O)NCc3ccccc3)CCN(C(C)=O)CC2)cc1	none
Cc1ccc(NC(=O)CN2C(=O)CCc3cc(S(=O)(=O)N4CCCCC4C)ccc32)cc1F (centres undefined)	none
COc1ccccc1N(Cc1nc(-c2ccc(C)cc2)oc1C)S(=O)(=O)c1cccs1	none
FC(F)(F)c1ccncc1-c1ncc(-c2cccc(Cl)c2)o1	Tgondii IFNg -95
CCN(CC)c1ncnc2c1cnn2CC(=O)Nc1ccc(C)cc1C	none
COc1cc(Br)c(CCC#N)cc1OC	none
OC1(C(F)(F)F)CC(c2ccc3c(c2)Nc2ccccc2S3)=NN1 (centres undefined)	none
Cc1nc(CN2CCN(C(=O)c3cccc(-n4cccn4)c3)CC2)cs1	none
C=CC1CN2CCC1CC2[C@@H](O)c1ccnc2ccc(OC)cc12 (some centres undefined)	none
CC(=O)Nc1cccc(OCCCN2CNc3c(c(=O)n(C)c(=O)n3C)C2)c1	none
CN1C[C@@H](NC(=O)c2ccccc2Cl)C[C@H]1C(=O)NCc1ccccn1	none
CCN(CC)CCCNC(=O)c1ccc(-c2nc(CN3CCN(c4ccccc4)CC3)c(C)o2)cc1	Tgondii IFNg -104
COc1ccc(-c2nc(C)cnc2C)c(OC)c1OC	none
Cc1ccc(N2CCCC2=O)cc1S(=O)(=O)N1CCCCCC1c1cnn(C)c1 (centres undefined)	none
CCOc1cccc(C2c3[nH]c4ccccc4c3CCN2C(=O)c2ccc(OC)c(OC)c2)c1 (centres undefined)	Tgondii IFNg -89
Cc1oc(-c2ccc(C(=O)NCCc3ccco3)cc2)nc1CN1CCN(c2ccccc2)CC1	none
COc1ccc(S(=O)(=O)Nc2ccc3c(c2)C(=O)N([C@@H](C)CO)C[C@@H](C)[C@H](CN(C)S(=O)(=O)c2ccc(Cl)cc2)OCCCC[C@@H](C)O3)cc1	none
CCn1ncnc1CN1CCC(c2nn(C)c(=O)n2-c2ccccc2)CC1	Tgondii IFNg -74
Cc1ccc(C2c3[nH]c4ccccc4c3CCN2C(=O)c2ccc(N(C)C)cc2)cc1 (centres undefined)	Tgondii IFNg -119
OC1CCN(c2ccnc(N3CCCC(OCc4ccccn4)C3)n2)CC1 (centres undefined)	none
CC(=O)N1CCc2c(nc(N(C)C)nc2N(C)CCCn2cccn2)C1	none
CC(NC(=O)CCNc1ncnc2nc[nH]c12)c1ccc2c(c1)OCCO2 (centres undefined)	none
Cc1noc(C)c1NC(=O)Nc1ccc2c(c1)C(=O)N([C@H](C)CO)C[C@H](C)[C@@H](CN(C)S(=O)(=O)c1cccs1)OCCCC[C@@H](C)O2	none
COc1ccc(NC(=O)c2cccc3[nH]cc(CN4CCCC4)c23)c(OC)c1	none
C=C[C@@H]1C[C@]1(NC(=O)[C@@H]1C[C@@H](Oc2ncc(OC)c3ccc(Cl)cc23)CN1C(=O)[C@@H](NC(=O)OC(C)(C)C)C(C)(C)C)C(=O)NS(=O)(=O)C1CC1	Tgondii IFNg -73
CCC1CN(Cc2ccc(CN(C)S(C)(=O)=O)o2)CCN1C(C)C (centres undefined)	none
COc1cc(CN2CCCC(c3ccc(Nc4cnccn4)cn3)C2)ccc1OCC(N)=O (centres undefined)	none
CCOC(=O)c1cnc(N2CCOCC2)nc1N	none
CC1CCc2c(sc(NC(=S)NC(=O)c3ccnn3C)c2C(N)=O)C1 (centres undefined)	none
c1cnc(-c2cc(NC3CCNCC3)nc3[nH]ccc23)cn1	none
COc1ncc(-c2cc(Cl)ccc2OC)c(OC)n1	none
Cc1ncc(CN2CCC(c3nn(C)c(=O)n3-c3ccccc3)CC2)s1	none
COc1ccc(CNC(=O)c2nc3c(s2)CCN(C(=O)CC(C)C)CC3)cc1	none
O=C(NCC1CC1)c1c(O)c2cccnc2n(-c2cccc(F)c2)c1=O	none
O=C(COc1c(-c2ccco2)oc2ccccc2c1=O)c1ccc(Br)cc1	none
COc1ccc(C#Cc2cccc(-c3nc(C(=O)NCCCN4CCOCC4)cc4c3[C@@H](CCO)N(S(=O)C(C)(C)C)C4)c2)cc1OC (some centres undefined)	none
OCc1cc(-c2nc3ccccc3s2)ccc1F	none
Cc1nn(C(=O)Nc2cccc(Cl)c2)c(C)c1Cc1csc2ccc(Cl)cc12	Tgondii IFNg -85
C[C@@H](Oc1ccc2[nH]nc(/C=C/c3cnn(CCO)c3)c2c1)c1c(Cl)cncc1Cl	Tgondii IFNg -75
N#Cc1ccc(OCC23COCC2CN(C(=O)Cc2ccco2)C3)nc1 (centres undefined)	none
O=C(CS(=O)(=O)Cc1ccccc1)NCc1ccc2c(c1)OCO2	none
CCOC(=O)[C@@]12CCCN(C(=O)c3cccnc3)C[C@@H]1CN(C(C)C)C2	none
Cc1ccc(S(=O)(=O)Nc2ccc3c(c2)C(=O)N([C@H](C)CO)C[C@@H](C)[C@H](CN(C)S(=O)(=O)c2cccs2)OCCCC[C@H](C)O3)cc1	Tgondii IFNg -131
CSCCNC(=O)Nc1ccc(Cl)cc1	none
O=C(Nc1ccn(Cc2ccc(Cl)cc2Cl)n1)c1ccc(F)cc1	Tgondii IFNg -97
CCc1oc2c(-n3cnnc3)cccc2c1C	none
CC1CCN(S(=O)(=O)c2ccc3c(c2)CCC(=O)N3CC(=O)Nc2cccnc2)CC1	none
Cc1ccc(C(=O)N2CC[C@@H](OCC3CC3)[C@@H]2Cc2ccccc2)o1	none
Clc1ccc(Nc2nc3nonc3nc2Nc2ccc(Cl)cc2)cc1	Tgondii IFNg -103
CC(C)n1cnc2c(NCC3CC3)nc(C3CCN(C(=O)c4cccc(F)c4F)CC3)cc21	none
CCOCC1CN(C(=O)/C=C/c2cccs2)Cc2cncn2C1 (centres undefined)	none
Cc1nc(CN2CCc3ncc(CN(C)C(C)C)n3CC2)cs1	none
CN(C)CC(=O)N1C[C@@H]2COC[C@]2(COCC2CCOCC2)C1	none

Screening data: PubChem, Broad Institute
